Screens: PubChem BioAssay, National Center for Advancing Translational Sciences (NCATS)
HP1b chromo inh = inhibitors of HP1-beta chromodomain binding to methylated histone tails; P83916; AID 540317; 390,000 tested, 0.56% active; AlphaScreen HP1-beta / biotin-H3K9me3 peptide binding; Potency, µM (series often up to 114 µM), without a hit: top-dose activity change, negative = inhibition, actives largely listed as inhibitors; further: nearly all actives have a fitted effect of over 70% in size
Target sequence (P83916 whole entry, looked up): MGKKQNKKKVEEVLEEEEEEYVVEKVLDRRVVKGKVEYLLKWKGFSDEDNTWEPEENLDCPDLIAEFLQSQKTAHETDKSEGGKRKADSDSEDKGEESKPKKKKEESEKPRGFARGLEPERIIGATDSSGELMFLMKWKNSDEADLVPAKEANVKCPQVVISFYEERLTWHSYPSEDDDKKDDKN
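Compound inhibition of the preformed complex between 50 nM HP1-beta and 50 nM biotinylated H3K9me3 peptide was read by AlphaScreen. Buffer was PBS pH 7.4 with 0.01% Tween-20. Incubations ran 30 min at room temperature, with 10 ug/mL donor/acceptor beads.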
G9a inh = inhibitors of human histone lysine methyltransferase G9a. Q96KQ7. G9a H3K9 monomethylation, AlphaScreen, 2 h. Potency, µM (titrated, usually from 102 µM), without a hit: at the top dose activity, negative = inhibition, usual class: inhibitors. 350,000 tested, 8.8% active. AID 504332; further: on the % scale 0 is the no-effect control and ±100 the full control effect; nearly all actives have a fitted effect of over 75% in size
Target sequence (Q96KQ7 913-1193 limits assumed): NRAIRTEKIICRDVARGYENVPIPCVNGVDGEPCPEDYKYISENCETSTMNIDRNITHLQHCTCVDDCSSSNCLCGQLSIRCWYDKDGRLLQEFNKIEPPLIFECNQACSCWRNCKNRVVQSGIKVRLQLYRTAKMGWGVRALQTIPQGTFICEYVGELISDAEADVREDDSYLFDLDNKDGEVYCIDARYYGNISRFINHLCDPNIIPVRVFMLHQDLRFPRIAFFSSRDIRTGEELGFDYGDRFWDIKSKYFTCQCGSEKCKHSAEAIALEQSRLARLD
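Step 1: enzyme (final 20 nM) with compound, 15 min RT. Step 2: substrate peptide 500 nM and SAM 20 uM, 2 h RT. Step 3: anti-H3K9me1 antibody and AlphaScreen beads, 10 min, then plate read.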
Sfp inh = Sfp phosphopantetheinyl transferase inhibition; Biochemical Sfp PPTase activity, qHTS; Q9F4F7; 310,000 tested, 3.5% active; AID 1490; Potency, µM, without a hit: largest response in the series, negative = inhibition, usual class: inhibitors;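 further: the enzyme is Sfp with the accession as filed and its product quenches rhodamine fluorescence; 0% = enzyme reaction without inhibitor and -100% = no enzyme wells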
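Compounds were incubated with enzyme (final 15 nM) for 15 min at room temperature before substrate addition started the reaction. Fluorescence at 525 nm excitation, 598 nm emission was recorded immediately and after 30 minutes.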
JMJD2A Tudor inh = blocks the human JMJD2A Tudor domain; O75164; AlphaScreen JMJD2A-Tudor / H3K4me3 peptide binding; Potency, µM (titrated, usually from 114 µM), without a hit: at the highest dose activity change, negative = inhibition, most hits filed as inhibitors; 390,000 tested, 4.4% active; AID 504339; further: on the % scale 0 is the no-effect control and ±100 the full control effect; nearly all actives have a fitted effect of over 50% in size
BAZ2B block = BAZ2B (human) inhibition. AlphaScreen BAZ2B-H3K14Ac peptide displacement. Potency, µM (doses to about 114 µM), inactives show at the highest dose activity change, negative = inhibition, hits mostly inhibitors. 360,000 tested, 4.4% active; further: on the % scale 0 is the no-effect control and ±100 the full control effect; nearly all actives have a fitted effect of over 60% in size
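BAZ2B 50 nM plus b-H3(5-23)K14Ac 50 nM, PBS pH 7.4/0.01% Tween-20, 30 min RT; compound added (max 110 uM), 30 min RT; streptavidin donor/Ni-chelate acceptor beads 10 ug/mL final, 20 min dark; AlphaScreen read.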
Active calls of the source: *; ? = inconclusive; · = no result shown; [ ] = another dose, or the depositor's remark. This is a sample that favours compounds with a hit; in the whole collection about 12% have one here. The call rests on the fitted dose curve; in most records, active means well fitted curve in the direction sought with a large enough effect; inconclusive means small, poorly fitted or top-dose-only effect, or another doubt; inactive means no such curve, though single readings can be large; an effect the other way counts as inactive or inconclusive. Potency means the concentration at half of the fitted maximal effect.

SMILES	HP1b chromo inh	G9a inh	Sfp inh	JMJD2A Tudor inh	BAZ2B block
CCOC(=O)c1sc2nc(CSc3ccccc3)nc(N3CCC(C(N)=O)CC3)c2c1C	-5%	-38%	?	-36%	-38%
COc1cc(C2C(C(=O)N3CCOCC3)=C(C)NC3=C2C(=O)CCC3)ccc1OC(C)=O (configuration not stated)	15%	1.6µM*	?	2%	-2%
O=C1/C(=C/c2ccco2)N=C(N2CCCCC2)N1c1ccccc1	0%	?	?	-25%	79µM*
COC(=O)[C@@]1(Cc2ccc(F)cc2)[C@H]2c3cc(C(=O)N(C)C)n(Cc4ccc(O)c(OC)c4)c3C[C@H]2CN1C(=O)c1ccccc1	·	·	0%	·	·
COc1cccc(/C=C/C(=O)OCC(=O)Nc2cccc(S(=O)(=O)N3CCCCC3)c2)c1OC	23%	71µM*	1%	-23%	-3%
CC(=O)C1=C(O)C(=O)N(CCCO)C1c1ccccc1 (configuration not stated)	5%	?	71µM*	?	?
CN=C(Nc1cc(Cl)ccc1Cl)SC1CC(=O)N(c2ccc(C(=O)OC)cc2)C1=O (configuration not stated)	12%	50µM*	28%	-14%	4%
O=C(CCSCc1ccc(Cl)cc1)NCc1ccco1	10%	-5%[59 µM]	1%	-19%	?
COc1ccc(C2=Nn3c(nnc3-c3ccccc3O)SC2)c(OC)c1	·	·	6%	-29%	·
Cc1cccc(-n2c(-c3ccncc3)n[nH]c2=S)c1	4%	1.3µM*	79µM*	28µM*	3%
COc1ccc(C(=O)Nc2ccccc2C(=O)NCc2cccnc2)cc1OC	39%	71µM*	17%	-10%	-15%
CCN(C[C@H]1N[C@@](C)(C(=O)OC)[C@H]2C(=O)N(C)C(=O)[C@@H]12)S(=O)(=O)c1ccc(OC)cc1	41%	·	·	-14%	·
CCN1CCN(C(=S)Nc2cccc([N+](=O)[O-])c2)CC1	5%	71µM*	-22%	-16%	-7%
O=C(C[C@H]1C[C@H](C(=O)N2CCOCC2)[C@@]2(CCC3CCCC3)c3[nH]c4ccc(Cl)cc4c3CCN2C1=O)NCCCn1ccnc1	-13%	·	·	?	·
CC1CCCC(NC(=O)NC(=O)COC(=O)C2=NN(c3ccccc3)C(=O)CC2)C1C (configuration not stated)	40%	10µM*	·	5%	3%
CCOC(=O)C1CCCN(Cc2ccc(OCc3ccccc3)c(OC)c2)C1 (configuration not stated)	1%	-6%[0.501 µM]	?	?	50µM*
COc1cccc(NC(=O)CN(C)C(=O)c2ccc(Cl)c(S(=O)(=O)N3CCCCCC3)c2)c1	-1%	71µM*	·	-22%	10%
O=C1CS/C(=N\NC(=O)c2ccccc2)N1	31%	2.5µM*	-11%	?	-36%
Cc1cccc(Oc2nc3c(c(=O)n(C)c(=O)n3C)n2Cc2ccccc2)c1C	37%	0%[59 µM]	·	8%	-4%
CCc1ccccc1NNC(=O)c1snnc1C	12%	2.8µM*	?	-7%	-12%
Cc1ccc(N(C(=O)Cn2nnc3ccccc32)C(C(=O)NCc2ccco2)c2ccc(C)o2)cc1 (configuration not stated)	5%	?	-26%	-12%	-37%
N#C/C(=C\c1ccc(N2CCOCC2)o1)c1ccccc1	-14%	?	25µM*	?	40µM*
CCc1ccc(OCC(=O)Nc2cc(-c3ccc(C)cc3)no2)cc1	42%	-22%[59 µM]	·	-20%	-5%
COCCN1C(=O)c2oc3ccccc3c(=O)c2C1c1ccc(C(=O)OC)cc1 (configuration not stated)	64%	-2%[59 µM]	-5%	-8%	-2%
S=c1[nH]nc(-c2ccncc2)n1/N=C/c1cn(-c2ccccc2)nc1-c1ccccc1	65%	?	14%	-18%	21%
SMILES	HP1b chromo inh	G9a inh	Sfp inh	JMJD2A Tudor inh	BAZ2B block
COc1ccc(NC(=O)CSc2ccc(F)cc2)cc1S(=O)(=O)N1CCCCC1	38%	17%	-16%	-13%	5%
Nc1nc(N2CCCCC2)nc(N(c2ccccc2)c2ccccc2)n1	31%	0%[59 µM]	14%	-5%	7%
CC(C)OC(=O)C(C#N)c1nc2ccccc2nc1N1CCCC1 (configuration not stated)	0%	11µM*	8%	-31%	-35%
CC1(NC(=O)CC[N+](C)(C)CCO)CS(=O)(=O)CC1S(=O)(=O)[O-] (configuration not stated)	·	?	-8%	·	50µM*
Cc1ccccc1C(=O)N1CCC(C(=O)Nc2ccccc2Cl)CC1	25%	31%	2%	1%	2%
Cn1nc(C(=O)Nc2cccc(S(=O)(=O)N3CCCCC3)c2)c2ccccc2c1=O	11%	40µM*	·	-17%	-23%
Cc1nn(-c2ccccc2)c(Cl)c1/C=N/Nc1ccc(Cl)c(C(=O)O)c1	?	3.5µM*	2%	?	?
O=C(NCc1ccc(/C=c2\sc3n(c2=O)CCN=3)o1)C(=O)Nc1ccccc1	·	50µM*	22µM*	·	?
CC(C)CNc1nc(NC(C)(C)C)nc(Oc2ccc(=O)n(-c3ccccc3)n2)n1	27%	-8%[59 µM]	·	-5%	-10%
Cc1cccc(-n2c(CNC(=O)c3ccc(S(=O)(=O)N4CCCCC4)cc3)n[nH]c2=S)c1	28%	7.1µM*	-1%	35µM*	2%
Cc1cc(NC(=O)CN2C(=O)NC3(CCCCC3)C2=O)ccc1N1CCCC1	2%	8.9µM*	·	-20%	-31%
Cc1nc(N2CCN(C(=O)c3ccco3)CC2)c(C#N)c2c1CCCC2	14%	7%	-11%	-14%	-17%[57.1 µM]
CC(=O)/C(=N\Nc1ccc(Cl)cc1)Sc1nnc(-c2ccccc2)n1-c1ccccc1	29%	6.3µM*	-13%	?	-4%
Cc1ccc(NC(=O)CSc2nc3ncc(Cl)cc3[nH]2)c(C)c1	66%	-20%	9%	-19%	-12%[57.1 µM]
CC(=O)c1ccc(NC(=O)CSc2ccc(-c3ccco3)nn2)cc1	27%	?	40µM*	-12%	-20%
O=C(CCc1ccccc1)Nc1nnc(-c2ccccn2)o1	9%	?	-29%	20µM*	50µM*
CC(=O)Nc1ccc(S(=O)(=O)N2CCN(c3ccc(C)c(C)c3)CC2)cc1	21%	1%[59 µM]	·	-18%	-22%
O=S(=O)(Nc1cccc2cccnc12)c1cccc2ccccc12	34%	·	·	-16%	·
COc1ccc2[nH]c3c(c2c1)CCN1C(=O)C(CC(=O)NCCCn2ccnc2)C[C@H](C(=O)N(C(C)C)C(C)C)[C@@]31C (some centres not stated)	39%	·	·	-31%	·
COc1cccc(C(=O)Nc2nc3nc(C)c(Cc4ccccc4)c(=O)n3[nH]2)c1	38%	?	·	-28%	-38%
CCOc1cc(CNC2CCCC2)cc(Cl)c1OCc1ccc(F)cc1	12%	-3%[12.7 µM]	40µM*	0%	11%
